From PubChem BioAssay AID485284 (NMMLSC, 2010)
Entries with a potency or affinity are not part of this list.

assay: inhibitors of CD8+ T cell–vesicle binding, dose response, mouse 2C CD8+ T cells, flow cytometry (AID 485284); conditions: 2C mouse CD8+ T cell-exosome binding; at 45 µM (top of the series);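 note: drosophila derived vesicles carrying Ld MHC with QL9 peptide plus B7-1 and ICAM-1; vesicle binding seen as anti-B7-1 PE fluorescence on CD8 gated cells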

SMILES | binding remaining, % of control [%]
CN(CC(=O)Nc1cccc(F)c1)C(=O)c1ccc(S(=O)(=O)N2CCCC2)cc1 | 21.6
CCN(Cc1ccccc1)C(=O)c1ccc(C)c(S(=O)(=O)N2CCCCC2)c1 | 92.8
COc1ccc(CN2C(=O)C(C)Nc3ncnc(N4CCN(c5ccccn5)CC4)c32)cc1 (centres undefined) | 22
O=C1N=C(N2CCOCC2)S/C1=C\c1cccs1 | 99.5
CCN(CC)S(=O)(=O)c1ccc2c3c(cccc13)C(=O)N2 | 56.2
COc1ccc(OC)c(NC(=O)CCN2CCCCC2)c1 | 220
O=C(COc1ccccc1)Nc1cc(S(=O)(=O)N2CCOCC2)ccc1N1CCCC1 | 128
CCCCN(C(=O)CCCc1nc2ccccc2s1)c1c(N)n(CC(C)C)c(=O)[nH]c1=O | 187
Cc1ccc(S(=O)(=O)Nc2c3ccccc3nc(=O)n2-c2ccccc2)cc1 | 71.8
CCOC(=O)c1c(N2C(=O)CC(Sc3ccccc3C(=O)O)C2=O)sc2c1CCCC2 (centres undefined) | 41.4
O=C(COC(=O)C1(c2cccc(F)c2)CCCC1)NCc1ccc2c(c1)OCO2 | 72.1
COC(=O)CN1C(=S)N(C)C(=O)C1CC(=O)Nc1ccccc1 (centres undefined) | 123
O=C(NNS(=O)(=O)c1ccc2ccccc2c1)c1cccs1 | 42.6
Cc1c(Cl)cccc1NC(=O)c1cc(C2CC2)on1 | 86
Cc1cccc(N(C(=O)c2snc(C(N)=O)c2N)C(C(=O)NCC2CCCO2)c2ccc(N(C)C)cc2)c1C (centres undefined) | 22.8
O=C(NCCc1nc2ccc(Cl)cc2[nH]1)C1CCC(=O)N(Cc2cccc(F)c2)C1 (centres undefined) | 110
COc1ccc2c(c1)-c1c(sn(-c3ccc(OC)c(OC)c3)c1=S)C(C)(C)N2 | 116

SMILES | binding remaining, % of control [%]
Cc1ccc(S(=O)(=O)N2CCN(CCOc3c(Cl)cccc3Cl)CC2)cc1C | 100
Cc1ccc2oc(=O)c(/C=C(\O)c3sc(C)nc3C)nc2c1 | 119
Cc1cc(N2CCN(C)CC2)nc2ccc(NC(=S)N3CCC4(CC3)OCCO4)cc12 | 147
Cc1c(C(=O)NCCSCc2c(F)cccc2Cl)cnn1-c1ccc(Cl)cc1 | 144
O=C(NC(=S)NCc1ccco1)c1ccc(Br)cc1 | 136
CCOC(=O)C1CCN(C(=O)c2ccc(NC(=O)C3CCCO3)cc2)CC1 (centres undefined) | 218
CCOC(=O)c1c(NC(=O)CN2C(=O)NC3(CCC(C)CC3)C2=O)sc(C)c1-c1ccc(C)cc1 (centres undefined) | 108
O=C(CC12CC3CC(CC(C3)C1)C2)N/N=C/c1ccc([N+](=O)[O-])o1 | 70.5
Cc1cc(S(=O)(=O)N2CCN(Cc3ccccc3)CC2)c(C)s1 | 94.5
CCOc1ccc(NC(=O)CN(C)C(=O)c2ccc(N3CCOCC3)c([N+](=O)[O-])c2)cc1OCC | 134
CCCCCCCCn1c2c(c(=N)c3c1CCC3)CCCC2 | 36.6
O=C(Cn1cc2c(n1)CCCC2)NCc1ccccn1 | 106
CC(C)(C)NC(=O)COc1ccc(CNCc2cccnc2)cc1 | 90.5
CC(C)(C)NC(=O)COc1ccc(CNCc2ccccn2)cc1 | 120
COc1ccc(NC(=O)[C@@H](NC(=O)c2ccccc2F)C(C)C)cc1S(=O)(=O)N1CCOCC1 | 84.7
NC(=O)C1CCN(c2nc(-c3cc4ccccc4o3)cs2)CC1 | 44.2
O=C(NCCC1=CCCCC1)C(=O)NCC(c1ccco1)N1CCN(c2ccccc2F)CC1 (centres undefined) | 136
